The values below come from PubChem BioAssay (NCI).

About 83,000 compounds went through this panel and 20% of them were active in at least one assay; those are over-represented in the sample as a whole.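 Assay: single dose, 48 h. Readout: percent growth (0 = no net growth; negative = cell death). Active: <10.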 Values without a mark were called inactive. The source made the active and inactive calls.

Among the test systems are DU-145 prostate; K-562 leukemia; MALME-3M melanoma; MDA-MB-231 breast; RXF 393 renal; SF-268 CNS; SF-295 CNS; SF-539 CNS; UACC-257 melanoma; M14 melanoma.
Holding throughout (assay): NCI-60 one-dose screen, 48 h (100 = growth as untreated, 0 = no growth, -100 = all killed)
Holding throughout (details): 10 µM unless noted

For the compound `CN1CC(CNC(=O)OCc2ccccc2)CC2c3cccc4c3c(cn4C)CC21` (stereo not given), the growth in the assay on DU-145 prostate is 56.8%; with K-562 leukemia, 3.66% (active); in the assay on MALME-3M melanoma, -16% (active); with MDA-MB-231 breast, 27.3%; in the assay on RXF 393 renal, 8.6% (active); in the assay on SF-268 CNS, 59%. The growth in the assay on SF-295 CNS is 25.8%; in the assay on SF-539 CNS it was 28.6%; in the assay on UACC-257 melanoma it was -60.4% (active); with M14 melanoma it was -58% (active).
With `CN(C)C1C(=O)C(C(N)=O)=C(O)C2(O)C(=O)C3=C(O)c4c(O)cccc4C(C)(O)C3CC12.[Cl][Sb]([Cl])[Cl]` (stereo not given), the growth in the assay on DU-145 prostate was 60%; in the assay on K-562 leukemia, 22.9%; in the assay on MALME-3M melanoma, -21.2% (active); in the assay on MDA-MB-231 breast, 79.1%; in the assay with RXF 393 renal, 59.2%; in the assay with SF-268 CNS, 29.7%. For the same compound, the growth in the assay with SF-295 CNS is -3.24% (active); in the assay with SF-539 CNS, 20.9%; with UACC-257 melanoma, 30.1%; in the assay on M14 melanoma, 37%.
Take `O=C(CC1(O)C(=O)N(Cc2ccccc2)c2ccc(Br)cc21)c1ccc(C(=O)NCC2CCC3(CC2)OOC2(CCCCC2)OO3)cc1` (stereo not given): the growth is -98.8% (active) with DU-145 prostate; -5.58% (active) in the assay on K-562 leukemia; -68.1% (active) with MALME-3M melanoma; -73.9% (active) in the assay on MDA-MB-231 breast; -76.5% (active) in the assay with RXF 393 renal; -1.12% (active) in the assay on SF-268 CNS. The growth is 29.3% with SF-295 CNS, -85.1% (active) with SF-539 CNS, 57% with UACC-257 melanoma and 41.9% in the assay on M14 melanoma.
Regarding `ClC1=C(Cl)C(Cl)(C2(Cl)C(Cl)=C(Cl)C(Cl)=C2Cl)C(Cl)=C1Cl`, the growth is -43.1% (active) in the assay on DU-145 prostate; -24.6% (active) in the assay on K-562 leukemia; -67.5% (active) in the assay with MALME-3M melanoma; -29.3% (active) in the assay on MDA-MB-231 breast; -83.2% (active) with RXF 393 renal; -46.4% (active) with SF-268 CNS. The growth in the assay on SF-295 CNS is 89.6%; in the assay with SF-539 CNS, -59% (active); in the assay on UACC-257 melanoma, -60.4% (active); with M14 melanoma it was -57.6% (active).
In the case of `CC[C@H](C)[C@H](NC(=O)NC(C)(C)C)C(=O)N(C)[C@H](C[C@@H](OC(C)=O)c1nc(C(=O)N[C@@H](Cc2ccccc2)C[C@H](C)C(=O)OC)cs1)C(C)C`, the growth is 1.97% (active) in the assay on DU-145 prostate; 7.43% (active) with K-562 leukemia; 48.8% in the assay with MALME-3M melanoma; 13% with MDA-MB-231 breast; 32.6% in the assay with RXF 393 renal; 21.8% with SF-268 CNS. The growth in the assay with SF-295 CNS was 12.2%; in the assay with SF-539 CNS, 2.57% (active); with UACC-257 melanoma, 43.8%; with M14 melanoma, 2.12% (active).
`CC(=O)O[C@H](C[C@H](C(C)C)N(C)C(=O)[C@@H](NC(=O)[C@H]1CCCN1C)C(C)C)c1nc(C(=O)N[C@@H](Cc2ccccc2)C[C@H](C)C(=O)O)c(C)s1`: the growth in the assay with DU-145 prostate was 15.3%; with K-562 leukemia, 9.54% (active); with MALME-3M melanoma, 53.9%; in the assay with MDA-MB-231 breast it was 15.1%; in the assay on RXF 393 renal, 61.6%; with SF-268 CNS it was 29.9%. Moreover, the growth in the assay on SF-295 CNS was 11%; in the assay on SF-539 CNS, -3.18% (active); with UACC-257 melanoma, 38.2%; with M14 melanoma it was 4.87% (active).
For `C[S+]1C=Cc2ccccc2C1c1ccc(Cl)cc1` (stereo not given), the growth in the assay with DU-145 prostate was 99.8%; in the assay with K-562 leukemia, 78.8%; in the assay on MALME-3M melanoma, 103%; in the assay on MDA-MB-231 breast, 103%; in the assay on RXF 393 renal it was 74.8%; in the assay on SF-268 CNS, 47.1%. The growth in the assay with SF-295 CNS is 68%; in the assay with SF-539 CNS, 104%; with UACC-257 melanoma it was 92.5%; with M14 melanoma, 83.6%.
`COc1ccc2c(c1)c(-c1nc(-c3c[nH]c4ncccc34)cs1)cn2CCCCN1CCCCC1`: the growth with DU-145 prostate was -14.6% (active); with K-562 leukemia it was -73.7% (active); with MALME-3M melanoma, -76.1% (active); in the assay with MDA-MB-231 breast, -75.9% (active); with RXF 393 renal it was -85.8% (active); with SF-268 CNS, -50.9% (active). Moreover, the growth in the assay on SF-295 CNS was -64.9% (active); in the assay with SF-539 CNS, -80.9% (active); in the assay on UACC-257 melanoma, -82.3% (active); with M14 melanoma, -88% (active).
On to `N#CC1(c2ccccc2)CCN(Cc2ccccc2)CC1`, for which the growth was 107% with DU-145 prostate; 98.3% in the assay with K-562 leukemia; 138% with MALME-3M melanoma; 110% in the assay on MDA-MB-231 breast; 105% in the assay with RXF 393 renal; 94.9% with SF-268 CNS. Besides, the growth is 89.9% with SF-295 CNS, 107% in the assay on SF-539 CNS, 115% in the assay with UACC-257 melanoma and 106% in the assay on M14 melanoma.
For the compound `O=C1C(Cl)=C(N2CCOCC2)C(=O)c2ccccc21`, the growth in the assay on DU-145 prostate was 114%; with K-562 leukemia it was -36.7% (active); in the assay with MALME-3M melanoma, 48.2%; in the assay on MDA-MB-231 breast it was 84.2%; in the assay with RXF 393 renal, 129%; in the assay with SF-268 CNS, 87.6%. The growth in the assay with SF-295 CNS is 92.9%; in the assay on SF-539 CNS it was 117%; with UACC-257 melanoma, 54.4%; in the assay on M14 melanoma, 105%.
For `COC1CC2c3ccccc3C1C(C)=[N+]2C` (stereo not given), the growth with DU-145 prostate was 110%; with K-562 leukemia, 110%; in the assay on MALME-3M melanoma it was 88.7%; with MDA-MB-231 breast it was 99.5%; in the assay on RXF 393 renal, 98%; in the assay with SF-268 CNS it was 107%. For the same compound, the growth with SF-295 CNS is 94.2%; with SF-539 CNS, 102%; in the assay on UACC-257 melanoma, 95.6%; with M14 melanoma, 103%.
Turning to `CCOC(=O)[C@@H](C)C[C@H](Cc1ccccc1)NC(=O)c1csc([C@@H](C[C@H](C(C)C)N(C)C(=O)[C@@H](NC(=O)[C@H]2CCCCN2C)C(C)(C)CC)OC(C)=O)n1`, the growth with DU-145 prostate is 0.285% (active); in the assay with K-562 leukemia, 5.03% (active); with MALME-3M melanoma it was 11.9%; in the assay with MDA-MB-231 breast, -1.28% (active); in the assay on RXF 393 renal, 23.5%; in the assay on SF-268 CNS, 12.3%. Also, the growth with SF-295 CNS was -4.66% (active); in the assay with SF-539 CNS, -28.4% (active); in the assay with UACC-257 melanoma, 48.1%; in the assay on M14 melanoma, -26.8% (active).
`O=C(CN1CCN(C(=O)c2ccco2)CC1)Nc1ccc(Cl)cc1C(=O)c1ccccc1Cl`: the growth with DU-145 prostate was 111%; in the assay with K-562 leukemia, 80.6%; in the assay with MALME-3M melanoma, 104%; in the assay on MDA-MB-231 breast, 49.2%; in the assay on RXF 393 renal, -11.8% (active); in the assay with SF-268 CNS, 90.7%. The growth in the assay with SF-295 CNS was 109%; with SF-539 CNS, 99.8%; in the assay on UACC-257 melanoma, 86.2%; with M14 melanoma, 90.4%.
